Experimental findings from paper PMC4552634, “A New Set of Chemical Starting Points with Plasmodium falciparum Transmission-Blocking Potential for Antimalarial Drug Discovery” (PLoS ONE, 2015) are described below.

Out of some 13,000 compounds screened, about 3,200 (25%) showed an effect of 50% or more. The list shows a part of the results.

In the assay the test system is P. falciparum stage V gametocytes. Further details: BacTiter-Glo ATP luminescence viability of purified stage V gametocytes in 384-well plates, per cent inhibition versus DMSO. The following applies: 48 h, 5 µM; inhibitor.
As to `COc1ccc(CN(C)CCOc2ccc(NC(=O)c3cccc4c(=O)c5cc(SC)ccc5[nH]c34)cc2)cc1OC` [TCMDC-131956], the “% Inhibition” value is on record as 28.02%.
For `O=C(CCc1ccccc1)N[C@H](Cc1c[nH]c2ccccc12)C(=O)N1CCC(NCc2ccc3c(c2)Cc2ccccc2-3)CC1` [TCMDC-135353], the “% Inhibition” value came to 27.37%.
As for `CN(C)CCOc1cc(NC(=O)Nc2cccc3c(-c4ccncc4)cccc23)ccc1I` [TCMDC-139143], the “% Inhibition” value was 27.84%.
Turning to `CCN(CC)CCCNC(=O)/C(=C/C=C/c1cc2cc(Cl)c(Cl)cc2[nH]1)OC` [TCMDC-139008], the “% Inhibition” value is 50.29%.
Under `CC(=O)Nc1ccc(C(=O)Nc2cccc(-c3cccc(-c4nc5ccccc5[nH]4)c3)c2)cn1` [TCMDC-136820] stands 6.09%; under `CC1(C)N=C(N)N=C(N)N1OCCOc1ccc(Cc2ccccc2)cc1` [TCMDC-131618], 0.9057%.
Consider `FC(F)(F)c1ccc2nc(-c3ccc(-c4cccc(CN5CCN(CCN6CCOCC6)CC5)c4)cc3)[nH]c2c1` [TCMDC-133943], for which the “% Inhibition” value is -11.41%.
With `CN1CCCC1CCNC(=O)[C@H](CC1CCCCC1)NC(=O)c1ccc(O)c(-c2ccc(Cl)c(Cl)c2)c1` (stereo partly drawn) [TCMDC-140855], the “% Inhibition” value was 48.17%.
Then `Cc1cccc2[nH]c(-c3cccc(-c4ccc(NC(=O)c5ccncc5)cc4)c3)nc12` [TCMDC-136966], with 61.29%.
`CN(C1CCC(NC(=O)/C=C/c2ccccc2)CC1)C1CC2(CCN(C(=O)OC(C)(C)C)CC2)c2ccccc21` (stereo not drawn) [TCMDC-132880]: the “% Inhibition” value amounted to 63.78%.
Turning to `COc1cccc(C2(c3cccc(OC)c3)N=C(N)N(CCCc3ccccc3)C2=O)c1` [TCMDC-136492], the “% Inhibition” value is reported as -28.16%.
As for `CC(C)(C)c1ccc(CN2CCC(CNC(=O)c3cc(-c4ccccc4F)cs3)C2)cc1` (stereo not drawn) [TCMDC-134443], the “% Inhibition” value was determined as 104.8%.
Consider `CCOc1ccc(-c2nonc2NC(=O)c2ccccc2Cl)cc1OCC` [TCMDC-125205], for which the “% Inhibition” value is listed as 48.31%.
On to `Cc1cc(Nc2ccc(C)c(C)c2)n2nc(C)nc2n1` [TCMDC-124418], for which the “% Inhibition” value is 9.818%.
On to `CCCC(=O)Nc1ccc(OCCN(Cc2ccccc2OC(F)(F)F)c2ccc(C(F)(F)F)c(C#N)c2)cc1` [TCMDC-132791], for which the “% Inhibition” value is 22.95%.
For the compound `CN1CCN(c2ccnc3ccc(NC(=O)Nc4cccc5c(Br)cccc45)cc23)CC1` [TCMDC-139347], the “% Inhibition” value is given as 3.223%.
`COc1cc(Nc2nccc(N3CCC(NC(=O)Nc4cc(C)ccc4C)C3)n2)cc(OC)c1OC` (stereo not drawn) [TCMDC-133626]: the “% Inhibition” value stood at -44.43%.
With `NC1=NC(c2ccccc2)(c2ccccc2)C(=O)N1CCCCc1ccccc1` [TCMDC-136488], the “% Inhibition” value is 3.475%.
As for `Cc1noc(-c2ccc(O)cc2O)c1-c1ccc2c(c1)OCCCO2` [TCMDC-124197], the “% Inhibition” value is 16%.
Then `Nc1nc(N)c2c(ccc3c2ccn3Cc2ccccc2)n1` [TCMDC-141977], with 66.05%.
With `CCCCOc1cc2[nH]cc(C(=O)OCC)c(=O)c2cc1OCCCC` [TCMDC-137523], the “% Inhibition” value was 63.76%.
For `O=C(/C=C/c1cccc(Cl)c1)NCCCCCN1CCC(c2c[nH]c3ccccc23)CC1` [TCMDC-139211], the “% Inhibition” value is on record as 97.27%.
For `Nc1nccc2ccc(Oc3ccncc3)cc12` [TCMDC-136517], the “% Inhibition” value was 51.03%.
As for `COc1ccc(C(=O)NC(c2ccc(Cl)cc2Cl)c2cc(Cl)c3cccnc3c2O)cc1` (stereo not drawn) [TCMDC-125549], the “% Inhibition” value was 15.16%.
For the compound `CC(=NNC(=N)N)C(=O)Nc1ccc(Cl)c(Cl)c1` [TCMDC-137564], the “% Inhibition” value is recorded as -28.53%.
Take `COc1ccc2ncc(F)c([C@@H](O)CN3CCC(NCc4cc5c(cn4)OCS5)CC3)c2c1` [TCMDC-135862]: the “% Inhibition” value was 14.45%.
As for `COc1cc2c(cc1OC)C(C(=O)c1ccccc1)=NCC2.Cl` [TCMDC-141993], the “% Inhibition” value is 35.87%.
As for `O=[N+]([O-])c1cccc(-c2ccc(C=NNc3cc(N4CCCC4)nc(N4CCCC4)n3)o2)c1` [TCMDC-124053], the “% Inhibition” value is on record as 34.95%.
With `COc1cc(OC)cc(-c2nnc(Sc3ccc(C#N)c([N+](=O)[O-])c3)n2C)c1` [TCMDC-135576], the “% Inhibition” value is reported as 42.48%.
Regarding `CN(Cc1cccc(C#N)c1)C1CCN(c2cc(NC(=O)c3cccc(F)c3)ccn2)CC1` [TCMDC-134972], the “% Inhibition” value is listed as 21.14%.
Consider `Cc1ccc(O)c(C(=O)c2cnc3c(c2)c(-c2ccc(F)cc2)c(C#N)c(=O)n3C)c1` [TCMDC-124507], for which the “% Inhibition” value is listed as 19.5%.
`COc1ccc2nc3cc(Cl)ccc3c(NCCO)c2c1` [TCMDC-124272]: the “% Inhibition” value was 0.5882%.
With `CN1CCC(NCc2ccc(-c3ccc(Cl)cc3)cc2)CC1` [TCMDC-141355], the “% Inhibition” value amounted to 54.41%.
For the compound `CCN(CC)CCCNCc1ccc(-c2ccc(C(F)(F)F)cc2)cc1` [TCMDC-141087], the “% Inhibition” value was 65.86%.
Turning to `c1ccc(-c2cc(NCCCCCCCCNc3cc(-c4ccccc4)nc4ccccc34)c3ccccc3n2)cc1` [TCMDC-137983], the “% Inhibition” value is reported as 96.95%.
For `CCNC(=O)c1ccc(-n2nc(C)cc2-c2ccccc2)cc1` [TCMDC-124440], the “% Inhibition” value is reported as -33.35%.
For the compound `Cc1cc(N2CCCN(C)CC2)nc(Nc2ccc(Br)cc2)n1` [TCMDC-137014], the “% Inhibition” value is listed as 8.487%.
Under `CCN(CCCN1CCCCC1)c1cc(C)nc(Nc2ccc(C)cc2C(F)(F)F)n1` [TCMDC-132444] stands -24.78%.
For the compound `NC1=NC(c2ccccc2)N(OCc2ccccc2)C(N)=N1` (stereo not drawn) [TCMDC-131586], the “% Inhibition” value is given as -5.605%.
Under `CCNc1cc(C(=O)N[C@@H](Cc2ccccc2)[C@H](O)CNC(C)C)cc(N2CC(c3ccccc3)CCS2(=O)=O)c1` (stereo partly drawn) [TCMDC-134660] stands 43.25%; under `Cc1cc(-c2cccc(CNCCc3ccc(Cl)cc3)c2)cnc1N` [TCMDC-138091], 14.17%.
As to `CC1CCN(Cc2c(O)ccc3c(CN4CCC(C)CC4)c(O)ccc23)CC1` [TCMDC-137584], the “% Inhibition” value was -14.01%.
`Cc1cccc2[nH]c(-c3cccc(-c4ccc(NC(=O)COC(C)C)cc4)c3)nc12` [TCMDC-137038]: the “% Inhibition” value was 26.32%.
In the case of `CCCNCc1ccc(-c2ccc(CN(Cc3cnc(C)cn3)C(=O)/C=C/c3ccccc3C)cc2)nc1` [TCMDC-141545], the “% Inhibition” value turned out to be 35.86%.
For the compound `Cc1noc(C)c1-c1cccc(CNCc2ccc(-c3cccc(-c4nc5cccc(C)c5[nH]4)c3)cc2)c1.O=C(O)C(F)(F)F` [TCMDC-133052], the “% Inhibition” value is -22.75%.
Then `COc1cccc(NC(=O)Cn2c(C)c(C#N)c3ccccc32)c1` [TCMDC-125424], with 84.65%; and `COc1ccc(-c2ccnc(-c3cccc(-c4ccccn4)n3)c2)cc1` [TCMDC-125008], with 155.4%; and `OC1(Cc2ccccc2)CCN(Cc2cccc(-c3c[nH]c4nc(NC5CCCC5)ncc34)c2)CC1` [TCMDC-133773], with -59.82%.
Then `CCOc1cc(C(=O)NCc2cc(Cl)cc(Cl)c2)ccc1-c1nc2ccc(Cl)cc2[nH]1` [TCMDC-140904], with -8.665%.
`Cc1nc(N)nc(N)c1-c1ccc2ccccc2c1` [TCMDC-137286]: the “% Inhibition” value is -7.805%.
Turning to `O=C(NC1CC1)c1ccc(N2CCCCN2CCc2ccccc2)c(C(F)(F)F)c1` [TCMDC-135276], the “% Inhibition” value is on record as 0.5792%.
Turning to `N#Cc1ccc(-c2nc(CO)c(C(=O)NCCCCN3CCC(c4ccc5c(c4OCC(N)=O)CCCC5)CC3)s2)cc1` [TCMDC-138872], the “% Inhibition” value was -1.012%.
As for `O=C(Cc1ccc(NC(=O)c2ccc(O)c(-c3ccc(Cl)c(Cl)c3)c2)cc1)NCc1cccc(C(F)(F)F)c1` [TCMDC-140835], the “% Inhibition” value is listed as -7.918%.
For the compound `COc1ccccc1NC(=O)Nc1cccc(-c2cccc(-c3nc4c(C)cccc4[nH]3)c2)c1` [TCMDC-133204], the “% Inhibition” value is given as -4.891%.
Turning to `O=C(/C=C/c1ccc(Cl)c(Cl)c1)NCCCCCN1CCC(NC(=O)Nc2cccc(Cl)c2)CC1` [TCMDC-135711], the “% Inhibition” value was determined as 59.36%.
Regarding `Clc1ccc(Cl)c2[nH]c(CNCCCNc3nc4ccccc4[nH]3)cc12` [TCMDC-139957], the “% Inhibition” value is reported as 50.82%.
As for `CC(=O)C1(c2ccccc2)CCN(CCC2(c3ccc(Cl)c(Cl)c3)CN(C(=O)C3CCCCC3)CCO2)CC1` (stereo not drawn) [TCMDC-135326], the “% Inhibition” value is reported as -73.48%.
Take `O=C(/C=C/c1ccc(Cl)c(Cl)c1)NC1CCN(Cc2cccc(O)c2)CC1` [TCMDC-141738]: the “% Inhibition” value was determined as -9.136%.
In the case of `CCN(CC)c1nc(-c2ccccc2)cc(-c2ccccc2)c1C#N` [TCMDC-125830], the “% Inhibition” value stood at -26.16%.
`CC(C)CN1CCC(N(C)c2cc(NC(=O)c3cccc(F)c3)ccn2)CC1` [TCMDC-135022]: the “% Inhibition” value was -32.51%.
Under `CC(C)c1ncc(-c2ccncc2)c(C2CCC(CNC(=O)c3cccnc3)CC2)n1` (stereo not drawn) [TCMDC-124825] stands 14.15%; under `CCCCN(CCCC)CCOc1cc2c(cc1OC)CCN2C(=O)/C=C/c1ccccc1Cl` [TCMDC-141328], 30.32%; under `Cc1ccc(Oc2ccccc2NC(=O)CCc2nc3ccccc3c(=O)[nH]2)cc1` [TCMDC-125459], 59.46%.
With `Cc1cc(-c2ccc(NC(=O)N3CCc4cc(Cl)c(N5CCN(C)CC5)cc43)cc2)ccc1C#N` [TCMDC-139292], the “% Inhibition” value turned out to be 55.12%.
Then `CCN(CCC1(c2ccc(Cl)c(Cl)c2)CN(C(=O)c2cc(OC)c(OC)c(OC)c2)CCO1)C1CC2c3ccccc3CC21` (stereo not drawn) [TCMDC-135570], with -88.52%.
As for `CCNc1cc(C(=O)N[C@@H](Cc2ccccc2)[C@H](O)CNCc2cc(OC)cc(OC)c2)cc(N2CCCS2(=O)=O)c1` [TCMDC-134557], the “% Inhibition” value is recorded as -5.029%.
